Experiment [1] can be described thus: qHTS assay to identify small molecule agonists of the estrogen receptor alpha (ER-alpha) signaling pathway in the presence of an antagonist - cell viability counter screen (AID 1259386).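 Further: series mostly up to about 92 µM; cells exposed to compounds for 22 h at 37 °C before the viability read; nearly all actives have a fitted effect of over 30% in size.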 The gist of the method: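 Cells are starved of estrogens for 5 days in charcoal-stripped serum, seeded for 24hr and co-treated with ICI-182,780 (10.0nM final) and test compounds. After 22hr at 37C, viability is read as CellTiter-Fluor fluorescence.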
In general terms: qHTS replaces the single test concentration by a dilution series.

For experiment [2], the target named is Progesterone receptor (Homo sapiens) (UniProt P06401). Kind of experiment: qHTS assay to identify small molecule agonists of the progesterone receptor (PR) signaling pathway (AID 1346784; calls by dose curve; further: nearly all actives have a fitted effect of over 30% in size). The gist of the method: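 Using charcoal-stripped serum (2%) to limit endogenous steroids, PR-UAS-bla HEK 293T cells received compounds for 16 hr at 37C after 6 hr plating; beta-lactamase FRET fluorescence was recorded following 2 hr substrate loading at room temperature.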
Chain of Progesterone receptor (Homo sapiens) (P06401 whole entry, looked up): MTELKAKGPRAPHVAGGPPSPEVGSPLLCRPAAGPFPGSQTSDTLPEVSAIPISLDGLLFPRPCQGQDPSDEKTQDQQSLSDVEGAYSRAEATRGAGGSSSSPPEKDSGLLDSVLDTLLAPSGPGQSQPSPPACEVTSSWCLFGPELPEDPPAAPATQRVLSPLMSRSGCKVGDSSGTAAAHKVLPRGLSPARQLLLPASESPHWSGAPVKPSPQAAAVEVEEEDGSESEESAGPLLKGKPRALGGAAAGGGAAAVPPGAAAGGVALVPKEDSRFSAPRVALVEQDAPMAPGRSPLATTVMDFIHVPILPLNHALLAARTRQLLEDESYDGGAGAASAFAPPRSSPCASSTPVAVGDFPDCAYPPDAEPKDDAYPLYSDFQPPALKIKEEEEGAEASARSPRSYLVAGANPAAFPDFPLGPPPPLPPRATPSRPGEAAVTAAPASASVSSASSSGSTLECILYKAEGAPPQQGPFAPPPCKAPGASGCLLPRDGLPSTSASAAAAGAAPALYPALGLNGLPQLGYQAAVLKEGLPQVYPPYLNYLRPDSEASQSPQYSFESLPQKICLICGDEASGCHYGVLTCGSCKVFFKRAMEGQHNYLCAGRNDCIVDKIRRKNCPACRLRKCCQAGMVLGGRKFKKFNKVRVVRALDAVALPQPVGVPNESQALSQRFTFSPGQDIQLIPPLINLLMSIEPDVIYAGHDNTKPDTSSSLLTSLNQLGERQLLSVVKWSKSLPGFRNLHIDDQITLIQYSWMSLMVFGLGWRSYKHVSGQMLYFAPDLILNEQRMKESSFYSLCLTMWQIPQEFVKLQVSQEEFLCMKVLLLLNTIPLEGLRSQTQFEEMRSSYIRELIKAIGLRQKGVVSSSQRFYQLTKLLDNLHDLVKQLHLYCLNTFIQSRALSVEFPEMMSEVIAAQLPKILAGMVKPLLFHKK

Experiment [3] shares this target. The experiment is described as follows: qHTS assay to identify small molecule antagonists of the progesterone receptor (PR) signaling pathway (AID 1346795; active means well fitted inhibition curve with a large enough effect in the signal ratio in the repeat runs, not every such curve was filed as active; the % refers to the signal ratio). In outline:
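Inhibition of R5020-induced (1 nM final) beta-lactamase reporter signal in PR-UAS-bla HEK293T cells was scored by FRET fluorescence after overnight (16 hr) compound treatment.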

Experiment [4] in a line: qHTS assay to identify small molecule antagonists of the progesterone receptor (PR) signaling pathway - cell viability counter screen (AID 1346798). Further: nearly all actives have a fitted effect of over 50% in size. Further: potency means the concentration at half of the fitted maximal effect. The gist of the method:
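ATP content as viability readout: CellTiter-Glo luminescence, 30 min room temperature, in PR-UAS-bla HEK293T cells after 16 hr compound/R5020 treatment at 37C and 5% CO2.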

Experiment [5] is described as follows: qHTS assay to identify small molecule agonists of the progesterone receptor (PR) signaling pathway - cell viability counter screen (AID 1346799; calls by dose curve; further: nearly all actives have a fitted effect of over 45% in size). In outline: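 Cytotoxicity in PR-bla HEK293T cells: 16 h compound, 37C; CellTiter-Glo added post-FRET read; luminescence after 30 min RT.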
Experiment [6] in a line: qHTS assay to identify small molecule antagonists of the TGF-beta/Smad signaling pathway - cell viability counter screen (AID 1346824). Further: nearly all actives have a fitted effect of over 50% in size. In outline: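 Cytotoxicity counter-screen run in the same wells as the beta-lactamase Smad reporter read: CellTiter-Glo luminescence after 30 min at room temperature. HEK 293T SBE-bla cells had 5 hr compound exposure at 37 C with TGF-beta1 (0.25 ng/mL stock).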

Experiment [7] is described as follows: qHTS assay to identify small molecule agonists of the TGF-beta/Smad signaling pathway (AID 1346859; active means well fitted activation curve with a large enough effect in the signal ratio in the repeat runs, not every such curve was filed as active; the % refers to the signal ratio; further: series mostly up to about 77 µM). In outline:
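Stable Smad binding element-beta-lactamase HEK 293T cells; 5 hr compound exposure at 37 C under 5% CO2; 2 hr room-temperature substrate step; fluorescence excited at 405 nm, collected at 460 nm and 530 nm.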

Experiment [8] addresses Thyrotropin-releasing hormone receptor (Homo sapiens) (UniProt P34981). Kind of experiment: qHTS assay to identify small molecule antagonists of the thyrotropin-releasing hormone receptor (TRHR) signaling pathway (AID 1346877; active means well fitted inhibition curve with a large enough effect in the repeat runs, not every such curve was filed as active; further: series mostly up to about 51 µM). In outline: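 Cells (TRHR-HEK293) are plated and kept 18 h at 37 °C/5% CO2. A calcium-sensitive dye is added for 2 h, compound follows for 5 min at room temperature, and TRH is then given at 1 nM final.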

Experiment [9] shares this target. The experiment is described as follows: qHTS assay to identify small molecule agonists of the thyrotropin-releasing hormone receptor (TRHR) signaling pathway (AID 1346891; calls by dose curve;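 further: HEK293 cells expressing TRHR with calcium dye readout; series mostly up to about 58 µM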). The gist of the method: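 In 1536-format, 1500 TRHR-Hek293 cells per well grew 18 h, took up calcium dye for 2 h at 37 °C, received compound, and were read kinetically; 15-point titrations, triplicates.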

Experiment [10] is described as follows: Human pregnane X receptor (PXR) small molecule agonists, qHTS cell viability counter screen (AID 1346977). Further: nearly all actives have a fitted effect of over 50% in size. The gist of the method:
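Readout is CellTiter-Fluor fluorescence from PXR-Luc HepG2 cells. Plated cells rested 5hr, then were treated with compounds for 24hr at 37C and 5% CO2, with reagent present during the last hour.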

The nature of experiment [11]: Caspase-3/7 induction in HepG2 cells by small molecules, qHTS assay (AID 1346978). Further: nearly all actives have a fitted effect of over 15% in size. In outline: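 Caspase-3/7 induction was measured by Caspase-Glo 3/7 luminescence (30 min, room temperature) after a 17 hr compound exposure of wild-type HepG2 cells seeded at 2,000 per well and pre-incubated 5 hr.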
The nature of experiment [12]: Caspase-3/7 induction in CHO-K1 cells by small molecules, qHTS cell viability counter screen (AID 1346979). Further: nearly all actives have a fitted effect of over 35% in size. The gist of the method: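 To flag cytotoxic compounds, treated CHO-K1 wild-type cells were given CellTiter-Fluor at 16hr and read fluorescently after 1hr at 37C; the caspase-3/7 luminescence was measured in these same wells.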
A short description of experiment [13]: Caspase-3/7 induction in CHO-K1 cells by small molecules, qHTS assay (AID 1346980). Further: nearly all actives have a fitted effect of over 15% in size. The gist of the method:
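Luminescent Caspase-Glo 3/7 read (30min, room temperature) quantified apoptosis induction. Cells were wild-type CHO-K1, treated with compound for 17hr at 37 C and 5% CO2.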

For experiment [14], the target named is Nuclear receptor subfamily 1 group I member 2 (Homo sapiens) (UniProt O75469). The experiment is described as follows: Human pregnane X receptor (PXR) small molecule agonists, qHTS assay (AID 1346982). Further: nearly all actives have a fitted effect of over 35% in size. Further: potency means the concentration at half of the fitted maximal effect. In outline:
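Agonist mode qHTS: PXR-Luc HepG2 cells plated 5 hr before DMSO-dissolved compounds were pinned in, cultured 24 hr at 37 C, 5% CO2; ONE-Glo luminescence readout.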

In experiment [15] the target is Nuclear receptor subfamily 1 group I member 2 (Rattus norvegicus) (UniProt Q9R1A7). Kind of experiment: Rat pregnane X receptor (rPXR) activation by small molecules, qHTS assay (AID 1346983). Further: nearly all actives have a fitted effect of over 20% in size. As to conditions: rPXR luciferase reporter cells, One-Glo luminescence, 24 h; max activation: active compounds read high. The gist of the method: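 Luminescent readout (One-Glo luciferase, 30 min room temperature) followed 24 hr compound treatment at 37 C of rPXR cells plated 2,000 per well and preincubated 5hr; qHTS format with compounds delivered in DMSO.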
Chain of Nuclear receptor subfamily 1 group I member 2 (Rattus norvegicus) (Q9R1A7 whole entry, looked up): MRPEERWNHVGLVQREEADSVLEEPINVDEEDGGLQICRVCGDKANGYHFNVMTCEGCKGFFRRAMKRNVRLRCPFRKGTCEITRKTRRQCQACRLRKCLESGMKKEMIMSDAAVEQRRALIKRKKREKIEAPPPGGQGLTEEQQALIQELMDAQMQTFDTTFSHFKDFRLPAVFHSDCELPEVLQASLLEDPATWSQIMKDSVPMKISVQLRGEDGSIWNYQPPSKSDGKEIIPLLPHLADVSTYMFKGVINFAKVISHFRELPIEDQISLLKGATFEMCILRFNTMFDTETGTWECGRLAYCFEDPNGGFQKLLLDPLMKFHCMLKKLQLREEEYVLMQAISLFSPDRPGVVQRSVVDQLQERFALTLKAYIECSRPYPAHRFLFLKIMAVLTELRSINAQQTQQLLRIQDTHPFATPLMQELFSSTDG

Experiment [16] addresses Nuclear receptor subfamily 1 group I member 2 (Homo sapiens) (UniProt O75469). Kind of experiment: CYP3A4 induction through human pregnane X receptor (PXR) by small molecules, qHTS assay (AID 1346984). Further: nearly all actives have a fitted effect of over 40% in size. The gist of the method:
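Steps: seed DPX-2 cells, 5 hr at 37C; pin-transfer compounds; 24 hr at 37C; add Luciferin-IPA (3uM final), 3 hr at 37C; add One-Glo, 30 min RT; read luminescence.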

The target is the same in experiment [17]. Kind of experiment: Human pregnane X receptor (PXR) activation by small molecules, qHTS assay (AID 1346985). Further: nearly all actives have a fitted effect of over 40% in size. In outline:
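DPX-2 cells (HepG2 co-transfected with a PXR response element and a CYP3A4-promoter luciferase construct) were seeded at 2,000 per well, rested 5 hr at 37C, then exposed to DMSO-dissolved compounds for 24 hr. Activation was read as luciferase luminescence.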

Experiment [18] addresses Cytochrome P450 2D6 (Homo sapiens) (UniProt P10635). The experiment is described as follows: Cytochrome P450 Family 2 Subfamily D Member 6 (CYP2D6) small molecule antagonists: luciferase reporter qHTS assay (AID 1671196). Further: nearly all actives have a fitted effect of over 50% in size. Further: potency means the concentration at half of the fitted maximal effect. In outline: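 P450-Glo format: CYP2D6 converts a proluciferin substrate to luciferin in an NADPH-driven reaction lasting 1 h at room temperature. Light output, proportional to CYP2D6 activity, reflects interference by test chemicals.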
(In a reporter assay the amount or activity of a reporter protein is the signal.)

The nature of experiment [19]: qHTS assay to identify small molecule agonists of the TGF-beta/Smad signaling pathway - cell viability counter screen (AID 1346829). Further: top concentration of the series differs between compounds; nearly all actives have a fitted effect of over 45% in size. In outline:
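Compound-treated SBE-bla HEK 293T cells (5 hr, 37 C) were assessed for viability with CellTiter-Glo in parallel with the reporter read.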

Experiment [20] can be described thus: Caspase-3/7 induction in HepG2 cells by small molecules, qHTS cell viability counter screen (AID 1346981). Further: series mostly up to about 92 µM; nearly all actives have a fitted effect of over 30% in size. The gist of the method: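 Steps: seed 2,000 HepG2 cells per well; incubate 5 hr at 37 C; pin-add compounds in DMSO; incubate 16 hr; add CellTiter-Fluor; after 1 hr at 37 C and 5% CO2, read fluorescence.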

The text below walks through data of PubChem BioAssay (Tox21).

Unmarked numbers belong to inactive results. Records with an inconclusive call do not appear. Active and inactive are the calls of the source. Unless noted, the call rests on the fitted dose curve; in most records, active means well fitted curve in the direction sought with a large enough effect in the repeat runs; inconclusive means weak or mixed curves; inactive means no such curve, though single readings can be large; an effect the other way counts as inactive or inconclusive.
On the % scale 0 is the no-effect control and ±100 the full control effect.

Chain of Cytochrome P450 2D6 (Homo sapiens) (P10635 whole entry, looked up): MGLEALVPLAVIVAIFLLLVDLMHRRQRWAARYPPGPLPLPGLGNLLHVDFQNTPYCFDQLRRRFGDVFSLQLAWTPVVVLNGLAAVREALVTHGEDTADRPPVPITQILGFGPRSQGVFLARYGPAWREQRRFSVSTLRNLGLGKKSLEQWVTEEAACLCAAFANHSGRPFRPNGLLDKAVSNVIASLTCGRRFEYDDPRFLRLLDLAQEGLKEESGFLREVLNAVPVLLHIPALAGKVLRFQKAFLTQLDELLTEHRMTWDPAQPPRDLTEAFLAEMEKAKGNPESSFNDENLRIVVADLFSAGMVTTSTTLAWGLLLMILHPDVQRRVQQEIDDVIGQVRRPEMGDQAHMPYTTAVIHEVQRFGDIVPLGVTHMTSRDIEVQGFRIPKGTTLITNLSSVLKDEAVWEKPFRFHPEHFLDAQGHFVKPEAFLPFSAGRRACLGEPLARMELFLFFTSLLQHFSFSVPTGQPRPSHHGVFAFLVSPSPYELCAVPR
Chain of Thyrotropin-releasing hormone receptor (Homo sapiens) (P34981 whole entry, looked up): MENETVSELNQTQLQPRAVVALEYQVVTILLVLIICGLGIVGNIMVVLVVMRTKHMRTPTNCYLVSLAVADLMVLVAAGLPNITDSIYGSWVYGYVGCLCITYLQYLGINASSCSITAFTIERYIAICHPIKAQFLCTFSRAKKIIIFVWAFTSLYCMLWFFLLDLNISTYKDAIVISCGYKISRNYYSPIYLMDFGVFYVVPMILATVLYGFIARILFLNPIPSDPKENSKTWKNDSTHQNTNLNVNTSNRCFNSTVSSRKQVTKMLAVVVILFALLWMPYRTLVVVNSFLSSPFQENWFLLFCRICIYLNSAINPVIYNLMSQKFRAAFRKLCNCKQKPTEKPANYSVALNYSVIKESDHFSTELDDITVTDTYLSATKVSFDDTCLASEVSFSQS
Chain of Nuclear receptor subfamily 1 group I member 2 (Homo sapiens) (O75469 whole entry, looked up): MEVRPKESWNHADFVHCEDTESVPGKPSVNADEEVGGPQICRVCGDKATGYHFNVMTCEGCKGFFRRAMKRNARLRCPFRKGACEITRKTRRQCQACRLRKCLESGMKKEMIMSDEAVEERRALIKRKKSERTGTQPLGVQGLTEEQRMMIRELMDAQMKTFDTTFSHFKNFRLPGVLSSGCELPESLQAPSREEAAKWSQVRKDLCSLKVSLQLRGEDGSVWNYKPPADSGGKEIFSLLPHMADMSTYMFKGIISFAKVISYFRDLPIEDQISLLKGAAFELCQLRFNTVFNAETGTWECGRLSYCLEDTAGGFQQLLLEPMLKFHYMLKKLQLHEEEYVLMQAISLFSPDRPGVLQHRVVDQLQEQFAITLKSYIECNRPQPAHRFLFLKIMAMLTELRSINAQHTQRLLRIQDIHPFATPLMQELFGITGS

Regarding `CC[C@H](C)[C@H](N)C(=O)O`, the Potency result in [1], in [3], in [4], in experiment [5], in experiment [6] and in [9] was “inactive” in each case. For the same compound, the Potency entry in experiment [10], in experiment [12], in experiment [13], in experiment [14], in experiment [16] and in experiment [17] was “inactive” each time. Further, the Potency result in experiment [18] was “inactive”. Further, the compound was called inactive in [2], in experiment [7], in experiment [8] and in experiment [11]. The max activation in experiment [15] is -0.0819%.
`Cc1ccc(C(=O)C(C)CN2CCCCC2)cc1` (configuration not stated): the Potency result in experiment [1], in experiment [3], in experiment [4], in [5], in experiment [6] and in experiment [9] was “inactive” each time. Besides, the Potency result in [10], in experiment [12], in experiment [13], in experiment [14], in experiment [16] and in [17] was “inactive” each time. The result in experiment [2], in [7] and in experiment [8] was inactive. For the same compound, in experiment [15], the max activation was -1.62%. Further, the Potency in experiment [18] is 0.977 µM (active).
For the compound `CCCCCCCCCC=O`, the Potency result in [1], in [3], in [4], in experiment [5], in experiment [6] and in experiment [9] was “inactive” in each case. Also, the Potency result in experiment [10], in experiment [12], in experiment [13], in [14] and in [18] was “inactive” throughout. Further, the outcome in experiment [2], in experiment [8] and in experiment [11] was inactive.
As to `Cc1cccc(Oc2ccccc2)c1`, the Potency result in experiment [1], in experiment [3], in experiment [6], in [19], in experiment [9] and in experiment [10] was “inactive” each time. Further, the Potency result in experiment [12], in experiment [13], in experiment [20] and in [14] was “inactive” in each case. Further, the call in [2], in [7], in experiment [8] and in experiment [11] was inactive. Also, the results for the Potency in experiment [4] and in experiment [18] were 21.1 µM (active) and 34.7 µM (active), respectively.
Take `CCCCOc1cc(C(=O)OCCN(CC)CC)ccc1N`: the Potency result in [1], in experiment [3], in experiment [4], in [5], in experiment [6] and in experiment [9] was “inactive” throughout. The Potency entry in [10], in experiment [12], in [13] and in experiment [20] was “inactive” each time. For the same compound, the result in [2], in experiment [7], in [8] and in experiment [11] was inactive. In addition, the max activation in [15] was -4.73%.
For `O=CNc1ccccc1`, the Potency result in experiment [1], in experiment [3], in experiment [4], in [5], in experiment [6] and in [9] was “inactive” each time. In addition, the Potency entry in experiment [12], in experiment [13], in experiment [20], in experiment [14] and in experiment [18] was “inactive” each time. In addition, the compound was classed as inactive in experiment [2], in [7], in experiment [8] and in [11].
On to `CCCCCCCCCCCCCCCBr`, for which the Potency result in experiment [1], in experiment [3], in experiment [4], in experiment [6], in experiment [19] and in experiment [10] was “inactive” in each case. Further, the Potency entry in experiment [12], in experiment [13], in [14] and in experiment [18] was “inactive” throughout. The result in experiment [2], in experiment [7] and in experiment [11] was inactive.
`CC1=CCC(C(C)C)C=C1` (configuration not stated): the Potency entry in [1], in experiment [3], in [4], in experiment [6], in experiment [19] and in experiment [10] was “inactive” each time. Further, the Potency entry in [12], in [13] and in [20] was “inactive” each time. Besides, the outcome in [2], in experiment [7] and in experiment [11] was inactive. Moreover, the values for the Potency in experiment [14] and in experiment [18] were 30.6 µM (active) and 71 µM (active), respectively.
In the case of `O=C(NN1CCCC1)NS(=O)(=O)c1ccc(Cl)cc1`, the Potency entry in [1], in experiment [3], in experiment [4], in [6], in experiment [19] and in experiment [9] was “inactive” throughout. Also, the Potency result in experiment [10], in experiment [12], in experiment [13], in experiment [14] and in experiment [18] was “inactive” each time. Also, the result in experiment [2], in experiment [7], in experiment [8] and in experiment [11] was inactive.
